Assay results as given in the supplement of paper PMC9948646.
Unmarked numbers belong to inactive results.

Tested on: gramicidin D channels in DC22:1PC lipid vesicles (bilayer-modifying potency)
Experiment: initial Tl+ fluorescence quench rate relative to no-drug control (NormRate, gramicidin monomer-dimer shift) (ratio (fold of control)); higher = stronger bilayer-modifying effect (equilibrium shifted toward conducting dimers), active = 1.5 or more
Conditions: 10 µM; lipid concentration 50 µM; temperature: 25 °C
Procedure: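 Stopped-flow fluorescence quench assay: ANTS-loaded DC22:1PC large unilamellar vesicles doped with gramicidin D (1:2000), 50 µM lipid, equilibrated 10 min with 10 µM drug (0.1% DMSO), mixed with Tl+ quench buffer at 25°C. Initial quench rate (Tl+ influx) was fitted with a modified stretched exponential and normalised to the no-drug control rate (NormRate); duplicates from two independent LUV preparations (triplicates for 7 drugs).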

First: COc1ccc(-c2cnc3ccc(NCc4ccc(S(N)(=O)=O)cc4)nn23)cn1
Second: Cc1nc(-c2ccccn2)nc(NCCc2ccc(S(C)(=O)=O)cc2)c1Cl
The “initial Tl+ fluorescence quench rate” value of the first is higher: 1.24 for the first, 1.13 for the second.

Compared with CC(C)(C)OC(=O)N1CCN(c2nccc(-c3ccc(-c4ccc(Cl)cc4)s3)n2)CC1, O=C(NCc1ccco1)N1CCN(Cc2ccc(Cl)s2)CC1 is lower in “initial Tl+ fluorescence quench rate” value: 1.28 for the first, 1.03 for the second.

Compared with c1ccc2c(c1)CN(CC1CC1)CC1(CCN(Cc3c[nH]c4cnccc34)CC1)O2, Cc1ccccc1CN1CCC(O)(c2ccc(Cl)c(C(F)(F)F)c2)CC1 is higher in “initial Tl+ fluorescence quench rate” value: 1.06 for the first, 1.14 for the second.

Going from c1ccc(-c2[nH]c3ccccc3c2[C@H](c2ccccn2)N2CCCC2)cc1 to O=C(Nc1ccccc1-c1nc2c(C(=O)O)cccc2o1)c1ccccc1, the “initial Tl+ fluorescence quench rate” value rises from 1.06 to 1.34.

Going from O=C(Nc1nc(-c2ccccn2)cs1)[C@H]1C[C@@H]1c1ccccc1F to O=C(COc1cccc(F)c1)Nc1nc(-c2ccccn2)cs1, the “initial Tl+ fluorescence quench rate” value falls from 1.41 to 1.16.

First: Clc1cccc(CO[C@H]2CCc3ccccc3[C@@H]2n2ccnn2)c1
Second: Cc1ccc2nc(C)c(-c3ccn(Cc4ccccc4)n3)n2c1
The “initial Tl+ fluorescence quench rate” value of the first is higher: 1.37 for the first, 1.28 for the second.

First: COc1ccc(-c2nc(-c3cccc(NC(=O)Cc4ccc(F)cc4)c3)no2)cc1OC
Second: Cc1nc(-c2cccc(NCc3ccccc3)c2)[nH]c1C
The “initial Tl+ fluorescence quench rate” value of the first is higher: 1.47 for the first, 1.24 for the second.

First: O=C(NCc1ccoc1)N1CCN(Cc2ccc3c(c2)OCO3)CC1
Second: O=C(C1CCN(c2nnnn2-c2ccccc2)CC1)N1CCc2ccccc2C1
The “initial Tl+ fluorescence quench rate” value of the first is lower: 1.11 for the first, 1.23 for the second.

Going from COc1ccc(C2=NCCN2)cc1-c1cn(-c2cccc(C3=NCCN3)c2)nn1 to COc1cc(C2=NCCN2)cc2cc(-c3ccc(C4=NCCN4)cc3)oc12, the “initial Tl+ fluorescence quench rate” value falls from 1.2 to 1.1.

First: CC[C@H](Sc1nc2ccccc2o1)C(=O)Nc1nccs1
Second: NC(=O)c1cc(-c2ccsc2)ccc1OCCOc1ccccc1
The “initial Tl+ fluorescence quench rate” value of the first is higher: 1.18 for the first, 1.14 for the second.

First: Cc1cc(NC(=O)c2ccc(Oc3ccc(Cl)cc3O)o2)no1
Second: Clc1ccc(CCNc2cc(-c3ccccc3)nc3ncnn23)cc1
The “initial Tl+ fluorescence quench rate” value of the first is lower: 1.11 for the first, 1.3 for the second.

Going from CCn1cnc2c(Nc3cc(F)cc(F)c3)nc(C#N)nc21 to COc1ccc(-c2nn(C(C)C)c3ncnc(N)c23)cc1OC, the “initial Tl+ fluorescence quench rate” value falls from 1.21 to 1.01.

COc1cc(C(F)(F)F)nc2ccc(C)c(N)c12 and COc1ccc(-c2cncc3ccc(C(=O)NCCCn4ccnc4)nc23)cc1 are the same in “initial Tl+ fluorescence quench rate” value: 1.03 for the first, 1.03 for the second.

First: [H]/N=C(\N)c1ccc(OCCCCCOc2ccc(/C(N)=N\[H])cc2)cc1
Second: CCCCN(CCCC)c1c(C#N)cc(S(=O)(=O)Nc2ccccc2)cc1C#N
The “initial Tl+ fluorescence quench rate” value of the first is lower: 1.02 for the first, 1.1 for the second.

For COc1ccc(Cl)cc1NC(=O)CN(C)C(=O)c1cnn(-c2ccccc2)n1, the “initial Tl+ fluorescence quench rate” value was 3.28 (active).
For Cn1ncc2c(N3CCOCC3)nc(NCCc3c[nH]c4ccccc34)nc21, the “initial Tl+ fluorescence quench rate” value was 3.03 (active).
COc1cccc(OC)c1C(=O)Nc1ccc(Cl)c(-c2nc3ccccc3s2)c1 was tested, and the “initial Tl+ fluorescence quench rate” value was 3.12 (active).
For CN1CCN(CCCOc2ncc(Nc3ncc(-c4ccc(C(F)(F)F)c(F)c4)nc3C(N)=O)cn2)CC1, the “initial Tl+ fluorescence quench rate” value was 3.11 (active).
In the case of c1ccc(-c2nc(NC3CCCCC3)cc(C3CC3)n2)nc1, the “initial Tl+ fluorescence quench rate” value is reported as 1.76 (active).
With Cc1ccc(NC(=O)C[C@@H]2COc3ccccc3O2)cc1Cl the “initial Tl+ fluorescence quench rate” value was 2.24 (active).
With CCc1nc2ccccc2n1C[C@H](O)COc1cc(C)ccc1Cl the “initial Tl+ fluorescence quench rate” value was 2.91 (active).
In the case of CCc1nc2ccc(C(=O)NCc3ccc4c(c3)OCO4)cn2c1N(C)Cc1cccs1, the “initial Tl+ fluorescence quench rate” value is reported as 2.01 (active).
For c1ccc(Oc2ccc(-c3cc(C4CCOCC4)[nH]n3)cc2)cc1, the “initial Tl+ fluorescence quench rate” value was 3.48 (active).
For CC(C)(C)c1cnc(NC(=O)c2ccccc2O)s1, the “initial Tl+ fluorescence quench rate” value was 2.31 (active).
With O=C(Nc1ccc(F)c(-c2nc3cc(-c4ccccc4)cnc3[nH]2)c1)N1CCCC1 the “initial Tl+ fluorescence quench rate” value was 1.72 (active).
In the case of O=C(Nc1ccccc1)c1ccc(-c2cc3ccncc3cc2OC2CCNCC2)s1, the “initial Tl+ fluorescence quench rate” value is reported as 1.8 (active).
